Results reported in PubChem BioAssay AID1159580 (chemical genetic matrix, 2015).
Out of some 5,500 compounds screened, about 2,000 (36%) were called active. Another 18% or so got no clear call; they are omitted. Rule as the data show it: active = normalized growth mostly below about 0.91 (no sharp cut-off); inconclusive = no clear call, values can overlap the other calls; inactive = mostly above about 0.92. The list shows a part of the results.

Test: chemical genetic growth profiling, strain panel (AID 1159580);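 also: tested at 20 µM; growth read once vehicle control cultures reached saturation at 30 °C; 1 = growth at the plate median or of vehicle wells; lower values mean less growth of the strain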
Conditions: growth OD

Measured: normalized growth

CCN(CC)C(=O)N1CCN(C)CC1
inactive: S. cerevisiae deletion strains, locus YJR075W, strain HOC1, active compounds read low 1.03 | S. cerevisiae deletion strains, locus YKL009W, strain mrt4, active compounds read low 0.989 | S. cerevisiae deletion strains, locus YKL068W, active compounds read low 1 | S. cerevisiae deletion strains, locus YKL085W, strain MDH1 (second series), active compounds read low 1.04 | S. cerevisiae deletion strains, locus YKL085W, strain MDH1, active compounds read low 1.04 | S. cerevisiae deletion strains, locus YKL160W, strain elf1, active compounds read low 0.975 | S. cerevisiae deletion strains, locus YKR001C, strain vps1, active compounds read low 1.01 | S. cerevisiae deletion strains, locus YKR026C, strain gcn3, active compounds read low 0.965 | S. cerevisiae deletion strains, locus YKR091W, strain srl3, active compounds read low 0.949 | S. cerevisiae deletion strains, locus YLL001W, strain dnm1, active compounds read low 0.997 | S. cerevisiae deletion strains, locus YLL026W, active compounds read low 0.974 | S. cerevisiae deletion strains, locus YLL041C, strain sdh2, active compounds read low 0.994 | S. cerevisiae deletion strains, locus YLR027C, strain aat2, active compounds read low 0.964 | S. cerevisiae deletion strains, locus YLR039C, strain RIC1, active compounds read low 0.975 | S. cerevisiae deletion strains, locus YLR058C, strain SHM2, active compounds read low 1.02 | S. cerevisiae deletion strains, locus YLR102C, strain apc9, active compounds read low 0.993 | S. cerevisiae deletion strains, locus YLR113W, strain HOG1, active compounds read low 1 | S. cerevisiae deletion strains, locus YLR221C, strain rsa3, active compounds read low 0.963 | S. cerevisiae deletion strains, locus YLR258W, strain gsy2, active compounds read low 0.981 | S. cerevisiae deletion strains, locus YLR262C, strain YPT6 (second series), active compounds read low 0.967 | S. cerevisiae deletion strains, locus YLR262C, strain YPT6, active compounds read low 0.976 | S. cerevisiae deletion strains, locus YLR268W, strain sec22, active compounds read low 1.01 | S. cerevisiae deletion strains, locus YLR320W, strain mms22, active compounds read low 0.974 | S. cerevisiae deletion strains, locus YLR330W, strain CHS5, active compounds read low 1.01 | S. cerevisiae deletion strains, locus YLR342W, strain FKS1 (second series), active compounds read low 1.03 | S. cerevisiae deletion strains, locus YLR342W, strain FKS1, active compounds read low 0.98 | S. cerevisiae deletion strains, locus YLR357W, strain rsc2, active compounds read low 0.937 | S. cerevisiae deletion strains, locus YLR370C, strain arc18, active compounds read low 0.97 | S. cerevisiae deletion strains, locus YLR371W, strain rom2, active compounds read low 0.99 | S. cerevisiae deletion strains, locus YLR384C, strain iki3, active compounds read low 0.989 | S. cerevisiae deletion strains, locus YLR418C, strain cdc73, active compounds read low 0.947 | S. cerevisiae deletion strains, locus YML016C, strain PPZ1, active compounds read low 1.01 | S. cerevisiae deletion strains, locus YML032C, strain rad52, active compounds read low 0.995 | S. cerevisiae deletion strains, locus YML120C, strain ndi1, active compounds read low 0.961 | S. cerevisiae deletion strains, locus YML124C, strain tub3, active compounds read low 0.99 | S. cerevisiae deletion strains, locus YMR058W, strain fet3, active compounds read low 0.979 | S. cerevisiae deletion strains, locus YMR078C, strain ctf18, active compounds read low 0.993 | S. cerevisiae deletion strains, locus YMR125W, strain sto1, active compounds read low 0.973 | S. cerevisiae deletion strains, locus YMR129W, active compounds read low 0.964 | S. cerevisiae deletion strains, locus YMR205C, strain PFK2, active compounds read low 0.97 | S. cerevisiae deletion strains, locus YMR223W, strain ubp8, active compounds read low 0.993 | S. cerevisiae deletion strains, locus YMR231W, strain pep5, active compounds read low 0.981 | S. cerevisiae deletion strains, locus YMR263W, strain SAP30, active compounds read low 1.02 | S. cerevisiae deletion strains, locus YMR307W, strain GAS1, active compounds read low 0.999 | S. cerevisiae deletion strains, locus YNL067W, strain RPL9B, active compounds read low 1 | S. cerevisiae deletion strains, locus YNL071W, strain lat1, active compounds read low 0.964 | S. cerevisiae deletion strains, locus YNL128W, strain TEP1, active compounds read low 1.02 | S. cerevisiae deletion strains, locus YNL153C, strain GIM3, active compounds read low 1.01 | S. cerevisiae deletion strains, locus YNL183C, strain NPR1, active compounds read low 0.986 | S. cerevisiae deletion strains, locus YNL209W, strain ssb2, active compounds read low 0.969 | S. cerevisiae deletion strains, locus YNL233W, strain BNI4, active compounds read low 1.01 | S. cerevisiae deletion strains, locus YNL248C, strain rpa49, active compounds read low 0.888 | S. cerevisiae deletion strains, locus YNL250W, strain rad50, active compounds read low 1.01 | S. cerevisiae deletion strains, locus YNL271C, strain bni1, active compounds read low 1 | S. cerevisiae deletion strains, locus YNL298W, strain CLA4, active compounds read low 1.03 | S. cerevisiae deletion strains, locus YNL307C, strain MCK1, active compounds read low 1 | S. cerevisiae deletion strains, locus YNL322C, strain KRE1 (second series), active compounds read low 0.979 | S. cerevisiae deletion strains, locus YNR049C, strain mso1, active compounds read low 0.942 | S. cerevisiae deletion strains, locus YNR052C, strain pop2, active compounds read low 1 | S. cerevisiae deletion strains, locus YOL006C, strain TOP1, active compounds read low 1.03 | S. cerevisiae deletion strains, locus YOL012C, strain htz1 0.747 | S. cerevisiae deletion strains, locus YOL147C, strain pex11, active compounds read low 0.986 | S. cerevisiae deletion strains, locus YOR001W, strain rrp6, active compounds read low 0.976 | S. cerevisiae deletion strains, locus YOR061W, strain CKA2, active compounds read low 1.02 | S. cerevisiae deletion strains, locus YOR069W, strain VPS5, active compounds read low 1.01 | S. cerevisiae deletion strains, locus YOR070C, strain gyp1, active compounds read low 0.994 | S. cerevisiae deletion strains, locus YOR080W, strain dia2, active compounds read low 0.985 | S. cerevisiae deletion strains, locus YOR083W, strain WHI5, active compounds read low 0.995 | S. cerevisiae deletion strains, locus YOR106W, strain vam3, active compounds read low 0.976 | S. cerevisiae deletion strains, locus YOR136W, strain idh2, active compounds read low 0.991 | S. cerevisiae deletion strains, locus YOR144C, strain elg1, active compounds read low 1 | S. cerevisiae deletion strains, locus YOR184W, strain ser1, active compounds read low 1.02 | S. cerevisiae deletion strains, locus YOR231W, strain MKK1, active compounds read low 1.02 | S. cerevisiae deletion strains, locus YOR265W, strain rbl2, active compounds read low 0.989 | S. cerevisiae deletion strains, locus YOR270C, strain vph1, active compounds read low 0.965 | S. cerevisiae deletion strains, locus YOR290C, strain snf2, active compounds read low 0.966 | S. cerevisiae deletion strains, locus YOR316C, strain cot1, active compounds read low 1 | S. cerevisiae deletion strains, locus YPL051W, strain arl3, active compounds read low 1 | S. cerevisiae deletion strains, locus YPL078C, strain atp4, active compounds read low 0.973 | S. cerevisiae deletion strains, locus YPL106C, strain sse1, active compounds read low 0.898 | S. cerevisiae deletion strains, locus YPL240C, strain hsp82, active compounds read low 0.974 | S. cerevisiae deletion strains, locus YPL241C, strain CIN2, active compounds read low 1 | S. cerevisiae deletion strains, locus YPL256C, strain CLN2, active compounds read low 1.04 | S. cerevisiae deletion strains, locus YPR119W, strain clb2, active compounds read low 0.998 | S. cerevisiae deletion strains, locus YPR141C, strain kar3, active compounds read low 0.981 | S. cerevisiae deletion strains, locus YPR163C, strain tif3, active compounds read low 1 | S. cerevisiae deletion strains, locus YPR167C, strain met16, active compounds read low 0.996 | S. cerevisiae deletion strains, strain wtn01, active compounds read low 1.01 | S. cerevisiae strains, strain wild type, active compounds read low 1.01
